Laboratory results taken from PubChem BioAssay (NCATS).
Records with an inconclusive call do not appear. Entries that show only a call come without a potency. Activity calls are given as the source filed them. Calls follow the shape of the dose curve; as a rule, active = well fitted cell-killing curve with a large enough effect; inconclusive = small, poorly fitted or top-dose-only effect; inactive = flat fitted curve, though single readings scatter.

Test: qHTS of pediatric cancer cell lines to identify multiple opportunities for drug repurposing: Primary screen for TC32 cells (AID 1347089); also: nearly all actives have a fitted effect of over 60% in size
Conditions: TC32 Ewing sarcoma viability, CellTiter-Glo luminescence, 48 h; series mostly up to 45.8 µM
From the text: Drug repurposing or repositioning has been offered as a strategy for drug development in oncology programs. This approach has special potential for childhood cancers and other rare or orphan diseases, where the expected return on new drug development has been a disincentive to pharmaceuticals.
In this project we exploit the poly-pharmacology of drugs to discover new indications via phenotypic screening of a panel of 19 well-characterized cell lines derived from solid tumors seen in children and adolescents. The goal is to identify approved drugs with previously unrecognized anticancer properties that has the potential to reveal new mechanisms and biological processes involved in carcinogenesis or drug resistance. We employed a titration-based paradigm (quantitative high-throughput screening or qHTS), where all compounds were tested at multiple concentrations for their effect on cell viability. Concentration-response curves (CRCs) were derived directly from the primary screen, and both potency and efficacy values were used to identify compounds with robust bioactivity profiles. We screened the NIH Chemical Genomics Center (NCGC) Pharmaceutical Collection (NPC) and Mechanism Interrogation Plate (MIPE) small molecule collections of approved and investigational compounds against these cell lines; and measured metabolically active cells after 48 hours of compound treatment as a proxy for cell viability.
Assay Submitter: Nathalia J. Martinez, National Center for Advancing Translational Sciences, National Institutes of Health, Rockville, MD, USA; email: natalia.martinez@nih.gov
[1] Shen, M et al. Quantitative high-throughput phenotypic screening of pediatric cancer cell lines identifies multiple opportunities for drug repurposing. Oncotarget 2017 Dec 19;9(4):4758-4772. PMID 29435139.
The cells were obtained from University of North Carolina (UNC), Pediatric Preclinical Testing Program (PPT), and Coriell Institute (CI).
qHTS cell viability assay:
Cells were assayed in growth media at a density of 500-1,000 cells/well. Five microliters of cells were dispensed into 1,536-well, white, solid-bottom, TC-treated plates (Greiner Bio One) using a multidrop dispenser and incubated at 37 degrees C, 5% CO2, under a humidified atmosphere for 5 hours. Twenty-three nanoliters of compounds and controls (neutral control DMSO or positive control bortezomib at final concentration of 2.3 uM) were subsequently transferred by Kalypsys pintool. For primary screens, the MIPE collection was tested at 11-point dilutions (final concentrations range from 0.78 nM to 46 µM) and the NPC collection at 8-point dilutions (final concentrations range from 0.59 nM to 46 µM). Compounds tested in follow-up screens were assayed at 11-point dilutions. Cells were incubated for 48 hours, followed by addition of 3 uL of CellTiter-Glo (Promega). After a 15min incubation at room temperature, samples were analyzed for luminescence intensity using a ViewLux High-throughput CCD imager equipped with clear filters.
Potency is read from the fitted curve at half-maximal effect.

SMILES | Potency
CN(C)c1ccc(-c2nc3ncc(Cl)c(N4CCN(CC(=O)Nc5nccs5)CC4)c3[nH]2)cc1 | inactive
CCNC(=O)c1noc(-c2cc(C(C)C)c(O)cc2O)c1-c1ccc(CN2CCOCC2)cc1 | 0.165 µM (active)
C[C@@H](O)[C@H]1C(=O)N2C(C(=O)OCOC(=O)C(C)(C)C)=C(SC3CN(C4=NCCS4)C3)[C@H](C)[C@H]12 | inactive
COc1ccc(CCC(=O)Nc2nc3ccc(Cl)cc3s2)cc1OC | inactive
Cc1ccc(NC(=O)Nc2cc(C(F)(F)F)ccc2F)cc1Nc1ccc2c(c1)NC(=O)C2=Cc1ccc[nH]1 | inactive
COc1nccc(-c2c(-c3ccc(F)cc3)ncn2C2CCC(O)CC2)n1 (stereo not given) | inactive
COc1ccc(C=CC(=O)Nc2ccccc2C(=O)O)cc1OC | inactive
CCC[C@H](N[C@@H](C)C(=O)N1[C@@H]2CCCC[C@H]2C[C@H]1C(=O)O)C(=O)OCC | inactive
C=CC[N+]1([C@H]2C[C@H]3[C@@H]4CC[C@H]5C[C@H](O)[C@@H](N6CCOCC6)C[C@]5(C)[C@@H]4CC[C@]3(C)[C@H]2OC(C)=O)CCCC1 | inactive
CCNC(=O)[C@H]1O[C@@H](n2cnc3c(N)nc(NCCc4ccc(CCC(=O)O)cc4)nc32)[C@H](O)[C@H]1O | inactive
COc1ccc(-c2oc3c(CC=C(C)C)c(O)cc(O)c3c(=O)c2O)cc1 | inactive
COc1cc(C=CC(=O)O)ccc1O | inactive
C[C@@H](N)c1ccc(C(=O)Nc2ccnc3[nH]ccc23)cc1 | inactive
CC(C)(C)c1nc(-c2cccc(NS(=O)(=O)c3c(F)cccc3F)c2F)c(-c2ccnc(N)n2)s1 | inactive
Cc1ccccc1-n1c(Cn2nc(-c3cccc(O)c3)c3c(N)ncnc32)nc2cccc(C)c2c1=O | inactive
O=C1NC(=O)C(=Cc2ccc(-c3ccc(F)cc3O)o2)S1 | inactive
C=C1c2cccc(O)c2C(O)=C2C(=O)[C@@]3(O)C(O)=C(C(N)=O)C(=O)[C@@H](N(C)C)[C@@H]3[C@@H](O)[C@H]12 | inactive
NCc1c[nH]c(=S)n1[C@H]1CCc2c(F)cc(F)cc2C1 | inactive
Cc1ccc(NC(=O)c2cccc(N(C)C)c2)cc1NC(=O)c1ccc(O)cc1 | 13.1 µM (active)
C[C@H](CCC(=O)O)[C@H]1CC[C@H]2[C@H]3[C@@H](CC[C@]12C)[C@@]1(C)CC[C@@H](O)C[C@H]1C[C@@H]3O | inactive

SMILES | Potency
CC(C)CN(C[C@H](O)[C@H](Cc1ccccc1)NC(=O)O[C@H]1CCOC1)S(=O)(=O)c1ccc(N)cc1 | inactive
CC(C)C[C@@H](C(=O)N[C@H](C(=O)OC1CCCC1)c1ccccc1)[C@H](O)C(=O)NO | inactive
FC(F)(F)c1ccc(C=Cc2nc(COc3ccc(CCCCn4ccnn4)cc3)co2)cc1 | 6.58 µM (active)
Cc1c(-c2cccc3c(CCCOc4cccc5ccccc45)c(C(=O)O)n(Cc4cccnc4)c23)c(COc2ccc(N3CCN([S+](=O)([O-])N(C)C)CC3)cc2)nn1C | inactive
COc1cc(Nc2nc3ccccc3nc2NS(=O)(=O)c2ccc(NC(=O)c3ccc(C)c(OC)c3)cc2)cc(OC)c1 | inactive
CN1CCN(c2cccc(Nc3nc4c(-c5ccc(S(C)(=O)=O)cc5)cccn4n3)c2)CC1 | inactive
Cc1cn([C@@H]2C[C@@H](O)[C@H](CO)O2)c(=O)[nH]c1=O | inactive
Cc1nn(Cc2ccccc2Cl)c(C)c1CN(C)CC(O)COc1ccc(Cl)cc1 (stereo not given) | inactive
Cc1ccc(S(=O)(=O)Nc2nc3ccccc3nc2Nc2ccc3nsnc3c2)cc1 | inactive
CCN1CCN(c2ccc(Nc3cc(N(C)C(=O)Nc4c(Cl)c(OC)cc(OC)c4Cl)ncn3)cc2)CC1 | inactive
CNC(=O)c1cc(COc2nnc(Nc3ccc(Cl)cc3)c3ccoc23)ccn1 | inactive
CCOC(=O)[C@@H](N)CCC(=O)N[C@@H](CSCc1ccccc1)C(=O)N[C@@H](C(=O)OCC)c1ccccc1 | inactive
O=C(CO)N1CCC(c2[nH]nc(-c3ccc(Cl)cc3)c2-c2ccncn2)CC1 | inactive
CN[C@@H]1CN(c2ccc3c(=O)c(C(=O)O)cn(-c4nccs4)c3n2)C[C@@H]1OC | 12.8 µM (active)
c1ccc(CNc2nc(N3CCOc4ccccc43)nc3c2CCCC3)cc1 | inactive
Cc1cc(CS(=O)(=O)c2ccccc2)cc(OCc2ccc(CN3CCC[C@H]3CO)cc2)c1 | inactive
CCCCCCOC(=O)N=C(N)c1ccc(NCc2nc3cc(C(=O)N(CCC(=O)OCC)c4ccccn4)ccc3n2C)cc1 | inactive
NC[C@H]1O[C@H](O[C@@H]2[C@@H](O)[C@@H](O[C@H]3O[C@H](CO)[C@@H](O)[C@H](N)[C@@H]3O)[C@H](N)C[C@@H]2N)[C@H](O)[C@@H](O)[C@H]1O | inactive
CCCCn1c(=O)n(Cc2ccccc2F)c(=O)c2[nH]c(Cc3ccc(NC(C)=O)cc3)nc21 | inactive
O=C(O)C1=CC(O)C(O)[C@H](O)C1 (stereo not given in full) | inactive
